Screening data (PubChem BioAssay)
HepG2 tox: kills HepG2 cells in TGF-b inhibitor counter-screen | Potency, µM (series often up to 46.1 µM), for inactives: at the highest dose activity change, negative = cytotoxicity, most hits filed as cytotoxic | hit rate 0.76% among 410,000 | HepG2 CAGA-GFP viability, ATP luminescence, 18 h
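CellTiter-Glo luminescence gave cytotoxicity after 18 hours at 37 degrees C. The cells were HepG2 CAGA-GFP in 1% FBS DMEM, stimulated with 500 pg/mL TGF-beta after compound addition. %Activity was normalised to no-cell wells (complete cell-killing) and DMSO (no toxicity), and curves were fitted and classified.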
S2 tox: viability counter-screen for ATXN expression inhibitors. S2 cells (HEK-293 line with an ATXN2-luciferase reporter) viability, CellTiter-Fluor protease fluorescence, 24 h. Potency, µM (highest dose often 56.7 µM), actives largely listed as cytotoxic. hit rate 0.49% among 400,000; further: nearly all actives have a fitted effect of over 40% in size
Nrf2 block: blocks Nrf2 signaling. hit rate 2.1% among 360,000. A549 ARE-Fluc reporter, luciferase luminescence, 18-24 h. AID 504444. Potency, µM (top dose mostly 46 µM), inactives show at the top dose activity change, negative = inhibition, hits mostly inhibitors; further: on the % scale 0 is the no-effect control and ±100 the full control effect; nearly all actives have a fitted effect of over 60% in size
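Quantitative HTS in A549 cells stably bearing an antioxidant response element-firefly luciferase construct. Inhibition of Nrf2-driven transcription was scored by luminescence after 18-24 h of compound exposure at 37 °C.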
ATXN2 expr inh: reduces ATXN2 reporter expression in HEK-293 cells; hit rate 0.72% among 360,000; AID 1745845; HEK-293 ATXN2-luciferase reporter, luminescence, 24 h; Potency, µM (titrated, usually from 57 µM), without a hit: at the top dose activity change, negative = inhibition, usual class: inhibitors; further: on the % scale 0 is the no-effect control and ±100 the full control effect; nearly all actives have a fitted effect of over 55% in size
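ATXN2-luciferase reporter cells (luciferase flanked by upstream and downstream ATXN2 gene portions) were treated 24 h at 37 °C with compounds at up to 57 uM. SteadyGlo luminescence gave expression; GF-AFC fluorescence gave viability.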
A549 viability: A549 cytotoxicity, counter-screen for Nrf2 inhibitors | A549 ARE-Fluc cells, CellTiter-Fluor viability, 18-24 h | Potency, µM (highest dose often 46 µM), without a hit: top-dose activity change, negative = cytotoxicity, most hits filed as inhibitors | hit rate 0.16% among 390,000 | AID 504648; further: on the % scale 0 is the no-effect control and ±100 the full control effect
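A549 ARE-Fluc cells in 5% FBS OPTI-MEM, 5000 cells/well, rested 2 h then exposed to compounds in concentration-response for 18-24 h at 37 °C. Viability by CellTiter-Fluor fluorescence (Ex 405/Em 525) after 30 min; luciferase luminescence (BugLite, 15 min, RT) read afterwards.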
TGFb SMAD3 inh: inhibitors of TGF-b signaling | HepG2 CAGA-GFP TGF-b/SMAD3 reporter, GFP fluorescence, 18 h; TGF-beta stimulated, 500 pg/mL final | Potency, µM (series often up to 46.1 µM), inactives show at the highest dose activity, negative = inhibition, actives largely listed as inhibitors | hit rate 1.2% among 410,000 | AID 588855; further: on the % scale 0 is the no-effect control and ±100 the full control effect; nearly all actives have a fitted effect of over 65% in size
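HEPG2 CAGA-GFP, 1000 cells/well; 2 h settle, 37 C; cpd via pin tool; TGF-b 500 pg/mL final; 18 h, 37 C; GFP imaging ex488/em500-530; %Activity normalised to -TGF-b and +DMSO controls; CRC fit, curve class.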
* marks the source's active call; other numbers are inactive results; i = inactive; ? = inconclusive; · = no result shown; ! = repeats disagree; [ ] = dose if it differs, or a comment. Only some compounds are listed: those with a hit (about 3.8% of all), similar ones and a draw of the others. The call rests on the fitted dose curve; in most records, active means well fitted curve in the direction sought with a large enough effect; inconclusive means small, poorly fitted or top-dose-only effect, or another doubt; inactive means no such curve, though single readings can be large; an effect the other way counts as inactive or inconclusive. Potency means the concentration at half of the fitted maximal effect.

SMILES	HepG2 tox	S2 tox	Nrf2 block	ATXN2 expr inh	A549 viability	TGFb SMAD3 inh
CC(C)C[C@H]1CN([C@@H](Cc2ccc(O)cc2)CN2CCC[C@@H]2CN2C(=S)NC[C@@H]2Cc2ccccc2)C(=S)N1CCc1ccccc1	-5%	?	·	?	·	?
CCOc1ccc(C(=O)NCCC(=O)NCCCC(=O)O)cc1	-20%	i	4%	-6%	-2%	10%
Cc1cc(C)n(-c2ccc3cccc(NS(C)(=O)=O)c3n2)n1	-4%	i	5.2µM*	?	-10%	-1%
Nc1ncnc2c1c(-c1cccc(OCc3ccccc3)c1)cn2C1CC(CN2CCCC2)C1 (stereo not drawn)	·	·	·	31µM*	·	·
CC(=O)Oc1ccccc1Cn1c(C)c(C(=O)NCc2cccc([N+](=O)[O-])c2)sc1=O	-10%	i	·	-15%	·	?
C[C@H](CO)N1C[C@H](C)[C@@H](CN(C)C(=O)Nc2ccc(C(F)(F)F)cc2)Oc2c(NS(=O)(=O)c3cccs3)cccc2C1=O	-1%	i	13%	11%	-4%	-27%
CNC[C@@H]1OCc2ccccc2-c2c(n(C)c3ccccc23)C(=O)N([C@H](C)CO)C[C@H]1C	-66%	32µM*	·	?	·	?
Cc1nn(Cc2c(Cl)cccc2Cl)c(C)c1NC(=O)c1sc2ccccc2c1Cl	4%	i	?	-32%	-22%	-27%
COc1cc(OC)cc(C(=O)Nc2cc(-c3nc4ccccc4[nH]3)ccc2C)c1	-22%	?	?	?	-19%	-10%
CCc1ccc(NC(=O)C2CCCN(S(=O)(=O)c3cccc4cccnc34)C2)cc1 (stereo not drawn)	-8%	·	-19%	·	-12%	10µM*
CCCCCC(=O)N1C[C@@H](O)[C@H](n2cc(-c3ccc(F)cc3)nn2)C[C@@H]1c1ccc(C)cc1	-31%	?	·	0%	·	18µM*
CC(OCc1ccccc1)C(NC(=O)OC(C)(C)C)C(=O)NC1COC2CC(n3ccc(=O)[nH]c3=O)OC12 (stereo not drawn)	9%	·	6%	·	1%	-1%
CCOc1c(CNc2nnnn2C)cccc1OC	1%	i	6%	-3%	4%	2%
Nc1ccn([C@@H]2O[C@H](CNCC3=CCOc4ccc(O)cc43)[C@@H](O)[C@H]2O)c(=O)n1	1%	i	·	8%	·	3%
CN(C)CC/C=C1\c2ccc(F)cc2Sc2cc(F)c(Cl)cc21	18µM*	?	15%	·	10%	?
CCOC(=O)c1c(N)c2cc([N+](=O)[O-])ccc2n1C	0%	i	13%	·	1%	-15%
COc1ccc(COC(=O)C2CCN(C(=O)c3ccc(Cl)cc3)CC2)cc1F	2%	i	-11%	-7%	4%	1%
O=C(Nc1nc2nccc(-c3ccccc3)n2n1)c1ccc(F)cc1	1%	i	6%	1%	1%	-3%
CN(c1ccccc1)C1CCCCC1NS(=O)(=O)c1ccc(Cl)cc1 (stereo not drawn)	-83%	?	?	·	-7%	11µM*
COc1ccc(Nc2c3c(nc4ccc(NC(=O)c5cc(Cl)ccc5OC)cc24)CCCC3)cc1OC	7.1µM*	7.1µM*	-11%[9.27 µM]	3.2µM*	?	10µM*
Cc1ccc(NC2=C(NC(=O)c3ccccc3)C(=O)c3ccccc3C2=O)cc1Cl	16µM*	?	11%	-8%	-9%	11µM*
Cc1cc2n(n1)CCC(=O)N2Cc1ccc(C(=O)Nc2ccc(Br)c(C)c2)cc1	-36%	i	?	-22%	13%	?
Cc1ccc(S(=O)(=O)CCSc2nc(C)cc(C)c2C#N)cc1	-7%	i	21µM*	0%	-21%	-19%
O=C(/C=C/c1ccc([N+](=O)[O-])s1)N1CCCCC1	11µM*	?	-2%	?	-5%	13µM*
Cc1ccc(F)cc1-c1cc2nc(NCCCN(C)C)n(C)c(=O)c2s1	-72%	?	·	32µM*	·	?
CCOC1=C2[C@H](c3ccccc3)N(S(=O)(=O)c3ccc(C)cc3)C(C(C)(C)C)[C@H]2C(C#N)(C#N)C(C#N)(C#N)C1 (stereo partly drawn)	16µM*	18µM*	·	25µM*	·	10µM*
Cc1ccc(S(=O)(=O)N2CCC(=O)N([C@H](COCc3ccc(Cl)c(Cl)c3)Cc3ccccc3)CC2)cc1	·	?	·	11%	·	·
